Records with an inconclusive call do not appear. The source made the active and inactive calls. Unless noted, no stated cut-off is given here; in the data, active means inhibition above about 80%; inactive means the rest.
How the values were obtained:
[1] = viability loss in pontine glioma line – cell-based, SU-DIPG-XIII, MIPE4.0, CellTiter-Glo, qHTS, dose response (AID 1347061; cut-off not given, nearly all actives have AC50 up to about 37 µM;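 further: cells exposed to compound for 48 hours before readout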); details: CellTiter-Glo ATP luminescence
[2] = viability loss in pontine glioma line – cell-based, JHH-DIPG-1, MIPE4.0, CellTiter-Glo, qHTS, dose response (AID 1347062; cut-off not given, nearly all actives have AC50 up to about 27 µM); details: JHH-DIPG-1 viability, CellTiter-Glo ATP luminescence
[3] = viability loss in pontine glioma line – cell-based, SU-DIPG-IV, MIPE4.0, CellTiter-Glo, qHTS, dose response (AID 1347063; cut-off not given, nearly all actives have AC50 up to about 30 µM;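 further: compound exposure lasted 48 hours before the viability readout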); details: CellTiter-Glo ATP luminescence
[4] = growth inhibition of DIPG cells – cell-based, MIPE4.0 library, CellTiter-Glo luminescence, qHTS (AID 1347066; cut-off not given, nearly all actives have AC50 up to about 30 µM;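 further: cells exposed to compound for 48 hours before readout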); details: SU-DIPG-VI viability, CellTiter-Glo ATP luminescence
[5] = growth inhibition, single agent or in combination, cell-based, chromothripsis tumors, cisplatin or BGB combos (AID 1671449); details: LFS_MB_P medulloblastoma cells;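 further: cells exposed for 96 hours; 0% = vehicle DMSO and 100% = killing by high DMSO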
[6] = growth inhibition, single agent and combos, cell-based, chromothripsis tumors, cisplatin or BGB combos (AID 1671450); details: HDN33 neuroblastoma cells, stronger effect = higher value;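 further: cells exposed to compound for four days; 0% = vehicle DMSO and 100% = cell killing by high DMSO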
[7] = growth inhibition, single agents and combos, ICB984, cell-based, cisplatin or BGB combos, synergistic combos for chromothripsis tumors (AID 1671451; call rule not given here;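 further: cells exposed for 96 hours before readout; 0% = vehicle DMSO and 100% = killing by high DMSO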); details: ICB984 medulloblastoma cells, drug combinations, stronger effect = higher value
[8] = growth inhibition, single agents and combos, LFS_MB_1R, cell-based, cisplatin or BGB combos, synergistic combos for chromothripsis tumors (AID 1671452); details: LFS_MB_1R medulloblastoma cells, stronger effect = higher value;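 further: cells exposed for 96 hours before readout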
[9] = growth inhibition, single agents and combos, HTB85, cell-based, BGB or cisplatin IC20 combos, synergistic combos for chromothripsis tumors (AID 1671453); details: HTB85 osteosarcoma cells, drug combinations, stronger effect = higher value;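 further: cells exposed for 96 hours before readout; 0% = vehicle DMSO and 100% = high DMSO killing control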
[10] = growth inhibition, single agents and combos, CRL2098, cell-based, BGB or cisplatin IC20 combos, synergistic combos for chromothripsis tumors (AID 1671454); details: CRL2098 osteosarcoma cells, drug combinations, stronger effect = higher value;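 further: cells exposed for 96 h before readout; 0% = vehicle DMSO and 100% = killing by high DMSO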
[11] = growth inhibition, single agents and combos, HD-MB03, cell-based, BGB or cisplatin IC20 combos, synergistic combos for chromothripsis tumors (AID 1671455; in the data active means inhibition above about 83%;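 further: 0% = vehicle DMSO and 100% = high DMSO as cytotoxic control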); details: HD-MB03 medulloblastoma cells, stronger effect = higher value
[12] = growth inhibition, single agents and combos, UWB1.289, cell-based, BGB or cisplatin combos, synergistic combos for chromothripsis tumors (AID 1671456); details: UWB1.289 ovarian carcinoma cells, stronger effect = higher value;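 further: cells exposed to compound for four days; 0% = vehicle DMSO and 100% = killing by high DMSO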
[13] = growth inhibition, single agents and combos, LFS_MB_2R, cell-based, cisplatin combos, synergistic combos for chromothripsis tumors (AID 1671457); details: LFS_MB_2R medulloblastoma cells, stronger effect = higher value;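 further: cells exposed to compound for four days before readout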
[14] = growth inhibition, MDA-MB-436, cell-based, BGB or cisplatin combos, synergistic combos for chromothripsis tumors (AID 1671458; call rule not given here;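 further: cells exposed for 96 hours; 0% = vehicle DMSO and 100% = killing by high DMSO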); details: MDA-MB-436 breast carcinoma growth inhibition, drug combinations, stronger effect = higher value
[15] = UWB1.289_BRCA1 ovarian cancer growth, cell-based, BGB or cisplatin combinations (AID 1671459); details: UWB1.289 BRCA1 ovarian carcinoma, drug combinations, stronger effect = higher value
[16] = drug combination toxicity in non-malignant astrocytes – cell-based, BGB or cisplatin IC20 combos, cytotoxicity control for chromothriptic childhood tumor combination screen (AID 1671460); details: Human astrocytes, viability inhibition, drug combinations, at 0.5 µM, stronger effect = higher value;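 further: cells exposed to compounds for 96 hours before viability readout; 0% = vehicle and 100% = killing control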
[17] = BT084 cell growth, single and combined drugs, ICGC_MB145, cisplatin and BGB IC40 combos (AID 1671461); details: BT084 medulloblastoma cells, drug combinations, stronger effect = higher value;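 further: cells exposed to drugs for 96 hours; 0% = vehicle DMSO and 100% = high DMSO full killing control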
[18] = RCMB18 cell growth, single agent and combined, cisplatin and BGB IC40 combos (AID 1671462); details: RCMB18 medulloblastoma cells, stronger effect = higher value;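 further: cells exposed to compound for four days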
[19] = CRL1545 cell growth, single agent and combined, cisplatin and BGB IC20 combos (AID 1671464); details: CRL1545 osteosarcoma cells, stronger effect = higher value;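 further: cells exposed to compound for 96 hours before readout; 0% = vehicle DMSO and 100% = high DMSO killing control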
[20] = measured here: combination with BGB IC40, at 0.05 µM
[21] = measured here: with BGB IC20 combination, at 0.5 µM
[22] = measured here: with cisplatin IC20 combination, at 0.5 µM
[23] = measured here: combination with cisplatin, at 0.5 µM
[24] = measured here: combination with cisplatin, at 5 µM

O=C1CCC[C@@H]2[C@H]3CCCN4CCC[C@@H](CN12)[C@@H]34
outcome [1]: inactive
outcome [2]: inactive
outcome [3]: inactive
outcome [4]: inactive
inhibition ([5]; at 0.5 µM, stronger effect = higher value): -20.9% (inactive)
inhibition ([5]; measured here: combination with BGB IC20, at 0.005 µM): -26.5%
inhibition ([5]; measured here: combination with BGB IC40, at 0.005 µM): -23%
inhibition [5, 20]: -17%
inhibition ([5]; measured here: combination with cisplatin, at 0.5 µM, stronger effect = higher value): -27.3%
inhibition ([5]; measured here: combination with cisplatin, at 5 µM, stronger effect = higher value): 64.5%
inhibition ([6]; BGB combo, at 5 µM): 59.7%
inhibition ([6]; at 0.5 µM): 6.84% (inactive)
inhibition ([6]; cisplatin combo, at 5 µM): 52.4%
inhibition [6, 21]: -9.69%
inhibition [6, 22]: 11.1%
inhibition ([6]; single agent, at 5 µM): 48.2%
inhibition ([7]; BGB IC20 combo, at 0.005 µM): 5.19%
inhibition ([7]; BGB IC40 combo, at 0.005 µM): 0.771%
inhibition ([7]; BGB IC40 combo, at 0.05 µM): 63.2%
inhibition ([7]; at 0.5 µM): -0.41% (inactive)
inhibition ([7]; cisplatin combo, at 0.05 µM): 61.6%
inhibition ([7]; cisplatin combo, at 0.5 µM): 2.95%
inhibition ([7]; cisplatin combo, at 5 µM): -10%
inhibition ([7]; measured here: 5 uM single agent, at 5 µM): 1.92%
inhibition ([8]; at 0.5 µM): 12.9% (inactive)
inhibition [8, 20]: -3.79%
inhibition [8, 23]: 12.5%
inhibition [8, 24]: 79.4%
inhibition ([9]; at 0.5 µM): 0.28% (inactive)
inhibition ([9]; measured here: with BGB IC20, at 0.5 µM): 0.562%
inhibition ([9]; measured here: with BGB IC20, at 5 µM): 39.5%
inhibition ([9]; measured here: with cisplatin IC20, at 0.5 µM): -4.39%
inhibition ([9]; measured here: with cisplatin IC20, at 5 µM): 33.8%
inhibition ([9]; single agent, at 5 µM): 15.4%
inhibition ([10]; at 0.5 µM): 11.9% (inactive)
inhibition ([10]; measured here: combination with BGB at IC20, at 0.5 µM): -8.11%
inhibition ([10]; measured here: combination with cisplatin at IC20, at 0.5 µM): 39.2%
inhibition ([11]; at 0.5 µM): 2.42% (inactive)
inhibition ([11]; measured here: combo with BGB at IC20, at 0.5 µM): 3.91%
inhibition ([11]; measured here: combo with cisplatin at IC20, at 0.5 µM): -1.67%
inhibition ([12]; at 0.5 µM): 2.22% (inactive)
inhibition ([12]; measured here: inhibition with BGB combination, at 0.05 µM): 4.13%
inhibition ([12]; measured here: inhibition with cisplatin combination, at 0.05 µM): 1.55%
inhibition ([13]; at 0.5 µM): 0.58% (inactive)
inhibition [13, 23]: 8.66%
inhibition [13, 24]: 60.9%
inhibition ([14]; at 0.5 µM): -3.03% (inactive)
inhibition ([14]; measured here: BGB combination, at 0.5 µM): -5.75%
inhibition ([14]; measured here: BGB combination, at 5 µM): 1.19%
inhibition ([14]; measured here: cisplatin combination, at 0.5 µM): -10.4%
inhibition ([14]; measured here: cisplatin combination, at 5 µM): 1.01%
inhibition ([15]; BGB combination, concentration series, at 5 µM): 24%
inhibition ([15]; at 0.5 µM): 2.45% (inactive)
inhibition ([15]; cisplatin combination, concentration series, at 5 µM): 16.1%
inhibition [16]: 2.72% (inactive)
inhibition ([16]; measured here: combo with BGB IC20): 3.13%
inhibition ([16]; measured here: combo with cisplatin IC20): 4.87%
inhibition ([17]; at 0.5 µM): 3.62% (inactive)
inhibition ([17]; cisplatin combination, at 0.5 µM): 3.61%
inhibition ([17]; cisplatin combination, at 5 µM): 62.6%
inhibition ([17]; measured here: BGB IC40 combination 0.05 uM, at 0.05 µM): -11%
inhibition ([17]; single agent, at 5 µM): 75.7%
inhibition ([18]; at 0.5 µM): -5.51% (inactive)
inhibition ([18]; cisplatin combo, at 5 µM): 33.7%
inhibition ([18]; measured here: BGB IC40 combination, at 0.05 µM): -15.6%
inhibition [18, 23]: -27.9%
inhibition ([18]; single agent, at 5 µM): 31.3%
inhibition ([19]; at 0.5 µM): 8.42% (inactive)
inhibition [19, 21]: -16.4%
inhibition [19, 22]: 19.6%
inhibition ([19]; single agent, at 0.05 µM): -32.9%
inhibition ([19]; single agent, at 5 µM): -58%

From PubChem BioAssay
